Test results taken from PubChem BioAssay.
Activity calls are given as the source filed them. Rule as the data show it, unless noted: active = inhibition above about 80%; inactive = the rest.

Assays:
[1] = growth inhibition, single agent or in combination, cell-based, chromothripsis tumors, cisplatin or BGB combos (AID 1671449); conditions: LFS_MB_P medulloblastoma cells;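 also: cells exposed for 96 hours; 0% = vehicle DMSO and 100% = killing by high DMSO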
[2] = growth inhibition, single agent and combos, cell-based, chromothripsis tumors, cisplatin or BGB combos (AID 1671450); conditions: HDN33 neuroblastoma cells, stronger effect = higher value;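 also: cells exposed to compound for four days; 0% = vehicle DMSO and 100% = cell killing by high DMSO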
[3] = growth inhibition, single agents and combos, ICB984, cell-based, cisplatin or BGB combos, synergistic combos for chromothripsis tumors (AID 1671451; call rule not given here;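 also: cells exposed for 96 hours before readout; 0% = vehicle DMSO and 100% = killing by high DMSO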); conditions: ICB984 medulloblastoma cells, drug combinations, stronger effect = higher value
[4] = growth inhibition, single agents and combos, LFS_MB_1R, cell-based, cisplatin or BGB combos, synergistic combos for chromothripsis tumors (AID 1671452); conditions: LFS_MB_1R medulloblastoma cells, stronger effect = higher value;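 also: cells exposed for 96 hours before readout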
[5] = growth inhibition, single agents and combos, HTB85, cell-based, BGB or cisplatin IC20 combos, synergistic combos for chromothripsis tumors (AID 1671453); conditions: HTB85 osteosarcoma cells, drug combinations, stronger effect = higher value;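 also: cells exposed for 96 hours before readout; 0% = vehicle DMSO and 100% = high DMSO killing control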
[6] = growth inhibition, single agents and combos, CRL2098, cell-based, BGB or cisplatin IC20 combos, synergistic combos for chromothripsis tumors (AID 1671454); conditions: CRL2098 osteosarcoma cells, drug combinations, stronger effect = higher value;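 also: cells exposed for 96 h before readout; 0% = vehicle DMSO and 100% = killing by high DMSO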
[7] = growth inhibition, single agents and combos, HD-MB03, cell-based, BGB or cisplatin IC20 combos, synergistic combos for chromothripsis tumors (AID 1671455; in the data active = inhibition above about 83%;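 also: 0% = vehicle DMSO and 100% = high DMSO as cytotoxic control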); conditions: HD-MB03 medulloblastoma cells, stronger effect = higher value
[8] = growth inhibition, single agents and combos, UWB1.289, cell-based, BGB or cisplatin combos, synergistic combos for chromothripsis tumors (AID 1671456); conditions: UWB1.289 ovarian carcinoma cells, stronger effect = higher value;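 also: cells exposed to compound for four days; 0% = vehicle DMSO and 100% = killing by high DMSO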
[9] = growth inhibition, single agents and combos, LFS_MB_2R, cell-based, cisplatin combos, synergistic combos for chromothripsis tumors (AID 1671457); conditions: LFS_MB_2R medulloblastoma cells, stronger effect = higher value;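 also: cells exposed to compound for four days before readout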
[10] = growth inhibition, MDA-MB-436, cell-based, BGB or cisplatin combos, synergistic combos for chromothripsis tumors (AID 1671458; call rule not given here;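 also: cells exposed for 96 hours; 0% = vehicle DMSO and 100% = killing by high DMSO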); conditions: MDA-MB-436 breast carcinoma growth inhibition, drug combinations, stronger effect = higher value
[11] = UWB1.289_BRCA1 ovarian cancer growth, cell-based, BGB or cisplatin combinations (AID 1671459); conditions: UWB1.289 BRCA1 ovarian carcinoma, drug combinations, stronger effect = higher value
[12] = drug combination toxicity in non-malignant astrocytes – cell-based, BGB or cisplatin IC20 combos, cytotoxicity control for chromothriptic childhood tumor combination screen (AID 1671460); conditions: Human astrocytes, viability inhibition, drug combinations, at 0.5 µM, stronger effect = higher value;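 also: cells exposed to compounds for 96 hours before viability readout; 0% = vehicle and 100% = killing control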
[13] = BT084 cell growth, single and combined drugs, ICGC_MB145, cisplatin and BGB IC40 combos (AID 1671461); conditions: BT084 medulloblastoma cells, drug combinations, stronger effect = higher value;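 also: cells exposed to drugs for 96 hours; 0% = vehicle DMSO and 100% = high DMSO full killing control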
[14] = RCMB18 cell growth, single agent and combined, cisplatin and BGB IC40 combos (AID 1671462); conditions: RCMB18 medulloblastoma cells, stronger effect = higher value;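 also: cells exposed to compound for four days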
[15] = CRL1545 cell growth, single agent and combined, cisplatin and BGB IC20 combos (AID 1671464); conditions: CRL1545 osteosarcoma cells, stronger effect = higher value;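 also: cells exposed to compound for 96 hours before readout; 0% = vehicle DMSO and 100% = high DMSO killing control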
[16] = at 0.5 µM, stronger effect = higher value
[17] = measured here: combination with BGB IC20, at 0.005 µM
[18] = measured here: combination with BGB IC40, at 0.005 µM
[19] = measured here: combination with BGB IC40, at 0.05 µM
[20] = measured here: combination with cisplatin, at 0.5 µM, stronger effect = higher value
[21] = measured here: combination with cisplatin, at 5 µM, stronger effect = higher value
[22] = measured here: with BGB IC20 combination, at 0.5 µM
[23] = measured here: with cisplatin IC20 combination, at 0.5 µM
[24] = measured here: 5 uM single agent, at 5 µM
[25] = measured here: combination with cisplatin, at 0.5 µM
[26] = measured here: combination with cisplatin, at 5 µM
[27] = measured here: with BGB IC20, at 0.5 µM
[28] = measured here: with BGB IC20, at 5 µM
[29] = measured here: with cisplatin IC20, at 0.5 µM
[30] = measured here: with cisplatin IC20, at 5 µM
[31] = measured here: combination with BGB at IC20, at 0.5 µM
[32] = measured here: combination with cisplatin at IC20, at 0.5 µM
[33] = measured here: combo with BGB at IC20, at 0.5 µM
[34] = measured here: combo with cisplatin at IC20, at 0.5 µM
[35] = measured here: inhibition with BGB combination, at 0.05 µM
[36] = measured here: inhibition with cisplatin combination, at 0.05 µM
[37] = measured here: BGB combination, at 0.5 µM
[38] = measured here: BGB combination, at 5 µM
[39] = measured here: cisplatin combination, at 0.5 µM
[40] = measured here: cisplatin combination, at 5 µM
[41] = BGB combination, concentration series, at 5 µM
[42] = cisplatin combination, concentration series, at 5 µM
[43] = measured here: combo with BGB IC20
[44] = measured here: combo with cisplatin IC20
[45] = cisplatin combination, at 0.5 µM
[46] = measured here: BGB IC40 combination 0.05 uM, at 0.05 µM
[47] = measured here: BGB IC40 combination, at 0.05 µM

## CC(C)OC(=O)[C@H](C)NP(=O)(OC[C@H]1O[C@@H](n2ccc(=O)[nH]c2=O)C(C)(F)[C@@H]1O)Oc1ccccc1 (stereo partly specified)
[1]; [16]
  inhibition: -8.8% (inactive)
[1]; [17]
  inhibition: -10.9%
[1]; [18]
  inhibition: -13.1%
[1]; [19]
  inhibition: 0.698%
[1]; [20]
  inhibition: -3.91%
[1]; [21]
  inhibition: -25.1%
[2]; BGB combo, at 5 µM
  inhibition: -13.9%
[2]; at 0.5 µM
  inhibition: -10.3% (inactive)
[2]; cisplatin combo, at 5 µM
  inhibition: -30.6%
[2]; [22]
  inhibition: -4.98%
[2]; [23]
  inhibition: -21.3%
[2]; single agent, at 5 µM
  inhibition: -29.9%
[3]; BGB IC20 combo, at 0.005 µM
  inhibition: -1.44%
[3]; BGB IC40 combo, at 0.005 µM
  inhibition: -42.6%
[3]; BGB IC40 combo, at 0.05 µM
  inhibition: -35.5%
[3]; at 0.5 µM
  inhibition: -42.2% (inactive)
[3]; cisplatin combo, at 0.05 µM
  inhibition: -40.8%
[3]; cisplatin combo, at 0.5 µM
  inhibition: -53.1%
[3]; cisplatin combo, at 5 µM
  inhibition: -16.6%
[3]; [24]
  inhibition: -3.56%
[4]; at 0.5 µM
  inhibition: -22.9% (inactive)
[4]; [19]
  inhibition: -33.4%
[4]; [25]
  inhibition: -43%
[4]; [26]
  inhibition: -63%
[5]; at 0.5 µM
  inhibition: -9.04% (inactive)
[5]; [27]
  inhibition: -19.6%
[5]; [28]
  inhibition: 7.36%
[5]; [29]
  inhibition: -19.1%
[5]; [30]
  inhibition: -2.79%
[5]; single agent, at 5 µM
  inhibition: 9.61%
[6]; at 0.5 µM
  inhibition: -24.2% (inactive)
[6]; [31]
  inhibition: -7.71%
[6]; [32]
  inhibition: -18.3%
[7]; at 0.5 µM
  inhibition: -8.35% (inactive)
[7]; [33]
  inhibition: -6.27%
[7]; [34]
  inhibition: -4.66%
[8]; at 0.5 µM
  inhibition: -8.12% (inactive)
[8]; [35]
  inhibition: -21%
[8]; [36]
  inhibition: -18.4%
[9]; at 0.5 µM
  inhibition: -25.3% (inactive)
[9]; [25]
  inhibition: -17.8%
[9]; [26]
  inhibition: -16.1%
[10]; at 0.5 µM
  inhibition: -10.8% (inactive)
[10]; [37]
  inhibition: -6.58%
[10]; [38]
  inhibition: -5.34%
[10]; [39]
  inhibition: -21%
[10]; [40]
  inhibition: -5.77%
[11]; [41]
  inhibition: 5.64%
[11]; at 0.5 µM
  inhibition: -2.85% (inactive)
[11]; [42]
  inhibition: 12.8%
[12]
  inhibition: 9.43% (inactive)
[12]; [43]
  inhibition: 6.4%
[12]; [44]
  inhibition: 11.7%
[13]; at 0.5 µM
  inhibition: -25.9% (inactive)
[13]; [45]
  inhibition: -7.08%
[13]; cisplatin combination, at 5 µM
  inhibition: 2.71%
[13]; [46]
  inhibition: 66.2%
[13]; single agent, at 5 µM
  inhibition: 3.91%
[14]; at 0.5 µM
  inhibition: -23.5% (inactive)
[14]; cisplatin combo, at 5 µM
  inhibition: -18.9%
[14]; [47]
  inhibition: 1.12%
[14]; [25]
  inhibition: 19.3%
[14]; single agent, at 5 µM
  inhibition: -63.1%
[15]; at 0.5 µM
  inhibition: -19.7% (inactive)
[15]; [22]
  inhibition: -19.2%
[15]; [23]
  inhibition: -19.9%
[15]; single agent, at 0.05 µM
  inhibition: 7.91%
[15]; single agent, at 5 µM
  inhibition: -24.5%

## COc1cccc2c1C(=O)c1c(O)c3c(c(O)c1C2=O)CC(O)(C(=O)CO)CC3OC1CC(N)C(OC2CCCCO2)C(C)O1 (stereo unspecified)
[1]; [16]
  inhibition: -32.3% (inactive)
[1]; [17]
  inhibition: 9.11%
[1]; [18]
  inhibition: -11.4%
[1]; [19]
  inhibition: -11.1%
[1]; [20]
  inhibition: -47.4%
[1]; [21]
  inhibition: 110%
[2]; BGB combo, at 5 µM
  inhibition: 97.2%
[2]; at 0.5 µM
  inhibition: 23.8% (inactive)
[2]; cisplatin combo, at 5 µM
  inhibition: 99.2%
[2]; [22]
  inhibition: 21.1%
[2]; [23]
  inhibition: 4.67%
[2]; single agent, at 5 µM
  inhibition: 99%
[3]; BGB IC20 combo, at 0.005 µM
  inhibition: -23.2%
[3]; BGB IC40 combo, at 0.005 µM
  inhibition: -47.6%
[3]; BGB IC40 combo, at 0.05 µM
  inhibition: 94.7%
[3]; at 0.5 µM
  inhibition: -38.2% (inactive)
[3]; cisplatin combo, at 0.05 µM
  inhibition: 94.5%
[3]; cisplatin combo, at 0.5 µM
  inhibition: -60.7%
[3]; cisplatin combo, at 5 µM
  inhibition: -43.3%
[3]; [24]
  inhibition: -14.9%
[4]; at 0.5 µM
  inhibition: 60.2% (inactive)
[4]; [19]
  inhibition: -55.1%
[4]; [25]
  inhibition: 53.5%
[4]; [26]
  inhibition: 95%
[5]; at 0.5 µM
  inhibition: 56.2% (inactive)
[5]; [27]
  inhibition: 23.4%
[5]; [28]
  inhibition: 99%
[5]; [29]
  inhibition: 91%
[5]; [30]
  inhibition: 99.6%
[5]; single agent, at 5 µM
  inhibition: 99.2%
[6]; at 0.5 µM
  inhibition: 30.1% (inactive)
[6]; [31]
  inhibition: 85.5%
[6]; [32]
  inhibition: 33.2%
[7]; at 0.5 µM
  inhibition: 70.5% (inactive)
[7]; [33]
  inhibition: 69.8%
[7]; [34]
  inhibition: 77.2%
[8]; at 0.5 µM
  inhibition: 12.2% (inactive)
[8]; [35]
  inhibition: 26.6%
[8]; [36]
  inhibition: -27.7%
[9]; at 0.5 µM
  inhibition: -17% (inactive)
[9]; [25]
  inhibition: -2.89%
[9]; [26]
  inhibition: 86.3%
[10]; at 0.5 µM
  inhibition: 24.8% (inactive)
[10]; [37]
  inhibition: 4.22%
[10]; [38]
  inhibition: 64.7%
[10]; [39]
  inhibition: 26.1%
[10]; [40]
  inhibition: 84.5%
[11]; [41]
  inhibition: 94.3%
[11]; at 0.5 µM
  inhibition: 16.1% (inactive)
[11]; [42]
  inhibition: 96.5%
[12]
  inhibition: 50% (inactive)
[12]; [43]
  inhibition: 42.8%
[12]; [44]
  inhibition: 39.2%
[13]; at 0.5 µM
  inhibition: 2.98% (inactive)
[13]; [45]
  inhibition: 23.2%
[13]; cisplatin combination, at 5 µM
  inhibition: -6.21%
[13]; [46]
  inhibition: -28.8%
[13]; single agent, at 5 µM
  inhibition: 27%
[14]; at 0.5 µM
  inhibition: 21.9% (inactive)
[14]; cisplatin combo, at 5 µM
  inhibition: 71.1%
[14]; [47]
  inhibition: -38.8%
[14]; [25]
  inhibition: 44.2%
[14]; single agent, at 5 µM
  inhibition: 71.6%
[15]; at 0.5 µM
  inhibition: 91.3% (active)
[15]; [22]
  inhibition: 85.6%
[15]; [23]
  inhibition: 94.1%
[15]; single agent, at 0.05 µM
  inhibition: -29.5%
[15]; single agent, at 5 µM
  inhibition: 99.5%
